A selection: hits, their analogues and other compounds. The true share with any hit is near 2.4%.
M1 antag: human M1 muscarinic receptor antagonists, primary screen, CHO-K1 cells, Fluo-8 calcium fluorescence, 1536-well | CHO-K1 hM1, ACh EC80 antagonist | inhibition, % at 3 µM | 1.3% of 360,000 active;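 active means percent inhibition above its own plate's cutoff, namely the mean of that plate's compound wells plus 3 SD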;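 further: peak over basal fluorescence ratio during 140 s after agonist addition; 0% = ACh EC80 plus DMSO and 100% = DMSO alone without agonist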
Target sequence (P11229 whole entry, looked up): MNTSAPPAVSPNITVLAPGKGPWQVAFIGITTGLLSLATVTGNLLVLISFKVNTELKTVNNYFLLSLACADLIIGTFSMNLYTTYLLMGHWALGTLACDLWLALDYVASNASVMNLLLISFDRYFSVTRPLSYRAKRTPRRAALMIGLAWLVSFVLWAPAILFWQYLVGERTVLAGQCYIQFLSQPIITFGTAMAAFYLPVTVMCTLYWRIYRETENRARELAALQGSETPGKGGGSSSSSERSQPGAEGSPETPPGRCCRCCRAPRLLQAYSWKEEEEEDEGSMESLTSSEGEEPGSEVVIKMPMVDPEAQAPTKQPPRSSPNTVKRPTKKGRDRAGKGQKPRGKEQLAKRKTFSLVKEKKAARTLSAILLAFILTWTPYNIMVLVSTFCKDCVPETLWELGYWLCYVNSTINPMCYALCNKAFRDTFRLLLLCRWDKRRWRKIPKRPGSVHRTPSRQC
CHO-K1 Ca PAM: nonselective calcium activators in parental CHO-K1 cells, primary screen, counter-screen for M1 PAM project, cell-based, Fluo-8 calcium fluorescence, full deck, 1536-well; 0.02% of 360,000 active; AID 602247, 2012; ATP EC20; 0% at ATP EC20, 100% at ATP max; activation, % at 3 µM;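 active means activation above the run cutoff, the mean activation of all test compounds plus 3 SD, cut at about 40% in these data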;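 further: peak over basal fluorescence ratio in a 140 s read after ATP addition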
M1 ag parental: counter-screen for M1 agonists: effect in parental CHO-K1 cells; Fluo-8 calcium fluorescence; scaled to maximal ATP response, vehicle zero; activation, % at 3 µM; 0.48% of 360,000 active; AID 602248, 2012; in the data active means activation above about 15%;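 further: untransfected CHO-K1 host cells lacking M1 receptor as counterscreen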
CHRM1 agonist: human M1 muscarinic receptor agonists, primary screen, Fluo-8 calcium fluorescence, CHO-K1 cells, HTS. activation, % at 3 µM. 0.33% of 360,000 active. CHO-K1 hM1, agonist mode; 0% DMSO, 100% acetylcholine EC100. Muscarinic acetylcholine receptor M1 (Homo sapiens), P11229;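 active means activation above the run's mean compound activation plus 3 SD, cut at about 16% in these data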;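 further: peak over basal fluorescence ratio within a 140 s kinetic read after compound addition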
CHO-K1 Ca antag: M1 antagonist counterscreen hit in parental CHO-K1 cells | ATP-induced calcium, Fluo-8 fluorescence | inhibition, % at 3 µM | 0.6% of 360,000 active | AID 602250;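 active means inhibition above a per-plate cutoff, the plate's mean sample inhibition plus 3 SD, cut at about 24% in these data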;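 further: 0% = DMSO plus EC80 ATP and 100% = DMSO alone without ATP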
M1 PAM: human M1 muscarinic receptor positive allosteric modulators, primary screen, CHO-K1 cells, Fluo-8 calcium fluorescence, 1536-well. 0.088% of 360,000 active. activation, % at 3 µM. CHO-K1 hM1, ACh EC20; 0% = ACh EC20, 100% = maximal ACh; in the data active means activation above about 19%, passing the limit was not always enough
* hit, by the source's call.

SMILES	M1 antag	CHO-K1 Ca PAM	M1 ag parental	CHRM1 agonist	CHO-K1 Ca antag	M1 PAM
Cn1c2c(c3ccccc31)CCSC2=O	-6.1	19.7	0.2	-7.0	-7.1	10.6
Cc1cc2nc(C)n(CCCNC(=O)Nc3ccc(C#N)cc3)c2cc1C	57.2*	19.1	1.1	-5.7	-9.0	-22.1
CN1C2C=C3C(C#N)=C(N)C(C#N)(C#N)[C@H](c4c(F)cccc4F)[C@H]3C1CC2 (stereo partly specified)	5.1	5.9	0.1	-8.5	2.2	-3.9
CSc1ccc(CN2CCC(C)(Oc3ccc(CC#N)cc3)C2)cc1 (stereo unspecified)	29.3*	13.9	2.7	-8.1	-15.0	-23.8
Nn1c(COc2cccc(Cl)c2)nc2ccccc2c1=O	6.5	11.5	25.3*	-6.0	1.7	-3.0
CN1CCCN(Cc2ccccc2C(F)(F)F)CC1	29.1*	8.4	0.3	-6.6	-6.3	-25.2
Cc1nc2c(c(C)nn2-c2ccccc2)c(C)c1Cl	-17.2	17.0	-0.1	-3.6	-8.0	10.3
CC(=O)N1c2ccccc2[C@H](C)[C@H]1C	-3.8	3.4	0.5	-4.0	-9.1	2.5
Cc1ccc(NC(=O)C2(c3ccccc3)CCOCC2)cc1	-3.1	11.7	0.9	-12.9	-4.9	13.3
CC1CCN(C(=O)CNC(=O)c2ccc(Cl)cc2Cl)CC1	-23.3	-6.2	-0.1	1.4	31.4*	21.8*
O=C(O)c1ccc2c3c(cccc13)C(=O)N(c1ccccc1)C2=O	-8.0	21.6	0.9	-8.0	-2.2	13.4
COc1ccnc(CSC(N)=Nc2ccccc2C(F)(F)F)c1	-0.9	-7.0	0.5	-4.0	-0.4	-0.4
COC(=O)c1cc(=O)nc(NN=Cc2ccc(OC)cc2)s1	18.7	-8.6	-0.1	-3.5	23.9*	-5.4
COc1ccc(OC)c(/C=N/NC(=O)CCN2CCN(C(c3ccccc3)c3ccccc3)CC2)c1	48.0*	15.2	0.1	-11.1	1.3	-26.1
Cc1cccc(-c2ccc3c(c2)C2CC3CCN2)c1 (stereo unspecified)	32.2	1.7	0.6	-9.9	7.4	-27.1
CC(=O)c1cccc(CN2CCN(Cc3ccc(C)cc3)C(CCO)C2)c1 (stereo unspecified)	40.2*	9.8	1.4	-9.1	-11.1	-19.6
CN(c1ccc(OCC(=O)OCC(=O)Nc2ccc(F)cc2)cc1)S(=O)(=O)c1ccc(Cl)cc1	13.2	6.2	10.7	-3.3	4.4	-11.5
CCOC(=O)C1(CCCc2ccccc2)CCN(Cc2nccn2CC)CC1	48.4*	-11.5	3.0	-10.1	18.0	-28.7
NCCNCCNCCN	-27.1	13.8	-0.2	-0.4	10.7	-1.8
Cc1onc(-c2ccccc2)c1C(=O)NC(=S)NNC(=O)c1ccco1	-7.1	7.5	18.4*	17.0*	-3.6	3.0
O=C(CN1C(=O)c2ccccc2S1(=O)=O)N1CCc2ccccc2C1	1.1	-8.6	-0.1	-1.6	25.0*	-10.0
NCC1CC2c3ccccc3C1c1ccccc12 (stereo unspecified)	27.9*	1.0	2.1	-8.9	-2.4	-16.8
NS(=O)(=O)c1ccc(CCNC(=O)CN2CCCCC2)cc1	4.2	7.1	0.8	-5.8	-3.5	3.8
CN(C)CCOC(=O)NC12CC3CC(CC(C3)C1)C2	-13.6	16.7	1.5	4.1	-5.4	6.1
Nc1nonc1-n1nnc(C(=O)N/N=C/c2ccc(Cl)cc2Cl)c1CN1CCCC1	-3.2	-11.9	-0.5	-0.5	-2.7	7.4
SMILES	M1 antag	CHO-K1 Ca PAM	M1 ag parental	CHRM1 agonist	CHO-K1 Ca antag	M1 PAM
O=C(Cc1ccc(Cl)c(Cl)c1)Nc1cccc(S(=O)(=O)N2CCOCC2)c1	22.9	-11.6	2.6	-4.1	4.0	-7.4
Oc1ccc(CCNc2ncnc3ccc(Cl)cc23)cc1	34.8	0.0	15.5*	7.4	8.2	-22.3
c1cc(-c2n[nH]c(-c3ccncc3)n2)ccn1	-15.0	3.4	19.6*	7.7	-1.2	14.3
CCCN(CCC)C(=O)c1ccc2c(c1)N(CC)C(=O)c1ccccc1S2(=O)=O	42.0*	-9.5	0.2	-11.2	-3.7	-32.3
CC1=CC(C)(C)N=C(Nc2ccc(C)cc2)S1	57.9*	7.2	0.5	-9.6	-20.3	-36.2
CCOC(=O)C1=C(C)NC2=C(C(=O)CCC2)C1c1ccc(N(C)C)cc1 (stereo unspecified)	44.9*	9.5	-0.1	-12.2	-7.8	-32.5
CCN(CC)CCn1c2c(c(SCC(=O)Nc3cccc(C(C)=O)c3)nc1=O)CCCC2	60.9*	0.9	1.8	-7.1	-9.9	-25.3
O=C(c1ccc(COc2ccc(Br)cc2)o1)N1N=C(C(F)F)CC1(O)C(F)F (stereo unspecified)	33.0*	6.6	3.8	-7.0	-22.5	-25.2
COc1ccc(NC(=O)C(C)Oc2ccc(/C(C)=N\O)cc2)cc1 (stereo unspecified)	1.1	-1.1	6.5	17.2*	-10.1	-2.8
CCN(CC)CCN1C(=O)c2ccccc2NC1c1ccc(F)cc1 (stereo unspecified)	-5.7	5.2	-0.4	-6.6	-1.5	-1.9
CC(=O)Nc1ccc(SCC(=O)Nc2ccccc2-c2ccccc2)cc1	7.9	-10.8	1.0	-2.4	29.7*	-4.5
Cc1onc(-c2c(Cl)cccc2Cl)c1C(=O)N1CCc2ccccc21	68.0*	7.7	0.6	-7.4	-3.4	-20.8
CC(OC(=O)c1cccc(N2C(=O)c3ccccc3C2=O)c1)C(=O)Nc1ccc(N(C)C)cc1 (stereo unspecified)	-7.2	0.1	0.5	-3.9	8.7	5.4
CCN1C(=O)/C(=C\N2CCCCCC2)SC1=S	98.8*	-8.6	0.7	-4.4	9.7	-23.1
N#C/C(=C/c1ccc(N2CCCCC2)o1)C(=O)Nc1ccc2ccccc2c1	86.7*	-13.2	266.0*	239.8*	85.2*	-31.8
O=C(c1ccncc1)N1CCN(C2CCC(c3ccccc3)CC2)CC1 (stereo unspecified)	10.9	4.0	1.7	-0.5	-11.4	-1.6
OC(CNCCC(c1ccccc1)c1ccccc1)COc1ccccc1 (stereo unspecified)	31.2*	3.2	8.2	-5.8	1.6	-15.2
O=C1CCCCN1CCC(=O)N1CCCC(N2CCN(c3cccc(Cl)c3)CC2)C1 (stereo unspecified)	0.2	-18.9	0.9	-2.1	-5.9	-0.4
O=C(NCCc1ccccc1)c1nc(-c2cccs2)no1	-5.5	4.0	0.2	-9.7	26.3*	7.5
Cn1c(NCc2ccccc2O)nc2ccccc21	-1.8	3.6	0.1	-4.9	5.9	1.0
